Assay results published in PubChem BioAssay AID2330 (Broad Institute, 2010).
Out of some 37,000 compounds screened, about 2,800 (7.6%) were called active. Inconclusive results (about 1%) are left out. The sample holds actives, similar compounds and a random draw of the others, so the mix is not that of the screen. Values without a mark were called inactive. Cut-off read from the data, not from the text of the source: active = inhibition above about 80%; inconclusive = no clear call, values can overlap the other calls; inactive = below that.

Experiment: NOMO-1 AML cell viability reduction, primary screen, STK33 inhibitor project, CellTiter-Glo luminescence (AID 2330)
Settings: NOMO-1 AML viability, 72 h, active compounds read high, concentration not given here

Q: With `O=C(CSc1nccc(=O)[nH]1)Nc1ccc([N+](=O)[O-])cc1` as the molecule, how does the inhibition read?
A: 11.7%

Q: For `C[C@@H]1CN([C@H](C)CO)C(=O)c2cc(NC(=O)CCCCCC(=O)Nc3ccccc3N)ccc2O[C@@H]1CN(C)S(=O)(=O)c1ccc(Cl)cc1`, which inhibition is on record?
A: 53.5%

Q: For `COC(=O)c1ccc(NC(=O)CSc2nc(-c3ccccc3)cc(=O)[nH]2)cc1`, which inhibition is on record?
A: 0.0616%

Q: With `NC(=O)CSc1oc(-c2cccs2)nc1S(=O)(=O)c1ccccc1` as the molecule, how does the inhibition read?
A: 11.4%

Q: With `C[C@@H]1CN([C@H](C)CO)C(=O)c2cc(NS(=O)(=O)c3cn(C)cn3)ccc2O[C@@H]1CN(C)Cc1ccc(C(=O)Nc2ccccc2N)cc1` as the molecule, how does the inhibition read?
A: 20.1%

Q: With `O=C(c1cc([N+](=O)[O-])ccc1NCc1cccnc1)N1CCOCC1` as the molecule, how does the inhibition read?
A: -0.79%

Q: With `C[C@@H]1CN([C@H](C)CO)C(=O)Cc2cc(NC(=O)CCCN(C)C)ccc2O[C@@H]1CN(C)Cc1ccc(Oc2ccccc2)cc1` as the molecule, how does the inhibition read?
A: 19.5%

Q: Which inhibition does the source give for `C[C@H]1CN([C@@H](C)CO)C(=O)c2cc(NC(=O)Cn3cnnn3)ccc2O[C@@H]1CN(C)S(=O)(=O)c1cccs1` here?
A: -7.03%

Q: Which inhibition does the source give for `Cn1nc(CC(=O)Nc2ccc3c(c2)oc2ccccc23)c2ccccc2c1=O` here?
A: 37.5%

Q: For `Cc1ccc(C(=O)NC(NCc2ccco2)(C(F)(F)F)C(F)(F)F)cc1`, which inhibition is on record?
A: 39.2%

Q: With `C[C@@H]1CCCCO[C@H](CN(C)S(C)(=O)=O)[C@@H](C)CN([C@H](C)CO)C(=O)c2cc(NS(=O)(=O)c3ccc(Cl)cc3)ccc2O1` as the molecule, how does the inhibition read?
A: 4.39%

Q: For `CCn1c2ccccc2c2nnc(SCC(=O)O)nc21`, which inhibition is on record?
A: 11.8%

Q: Which inhibition does the source give for `O=C(Nc1ccccc1)Nc1cc(C2CC2)nn1-c1ccccc1` here?
A: 16.4%

Q: Which inhibition does the source give for `Oc1cc2c(cc1O)CN(C(=S)NCCc1ccc(Cl)cc1)CCC2` here?
A: 96.6% (active)

Q: For `C[C@H]1CN([C@@H](C)CO)C(=O)Cc2cc(NC(=O)Cc3cn(C)c4ccccc34)ccc2O[C@@H]1CN(C)Cc1ccccc1`, which inhibition is on record?
A: 32.3%

Q: For `COC(=O)c1ccc(NC(=O)CN(c2ccc(C)c(Cl)c2)S(C)(=O)=O)cc1`, which inhibition is on record?
A: -3.13%

Q: Which inhibition does the source give for `Cc1noc(C)c1NC(=O)Nc1cccc2c1O[C@@H](CN(C)Cc1ccc3c(c1)OCO3)[C@@H](C)CN([C@@H](C)CO)C2=O` here?
A: 13.5%

Q: For `COc1ccc(S(=O)(=O)N(C)C[C@@H]2Oc3ccc(NC(=O)C4CC4)cc3CC(=O)N([C@@H](C)CO)C[C@@H]2C)cc1`, which inhibition is on record?
A: -0.988%

Q: With `Cc1noc(C)c1NC(=O)Nc1cccc2c1O[C@@H](CN(C)CC1CCCCC1)[C@H](C)CN([C@@H](C)CO)C2=O` as the molecule, how does the inhibition read?
A: -7.61%

Q: Which inhibition does the source give for `CC(C)NC(=O)N(C)C[C@H]1Oc2c(NS(C)(=O)=O)cccc2C(=O)N([C@@H](C)CO)C[C@H]1C` here?
A: 12.9%

Q: With `Cc1nnc(SCc2ccc(C(=O)c3ccc(Cl)cc3)o2)n1-c1ccccc1` as the molecule, how does the inhibition read?
A: -16.2%

Q: Which inhibition does the source give for `COc1ccc(CN(C)C[C@H]2Oc3c(NC(=O)C4CC4)cccc3C(=O)N([C@@H](C)CO)C[C@H]2C)cc1` here?
A: -16.6%

Q: With `C[C@H]1CN([C@@H](C)CO)C(=O)Cc2cc(NC(=O)Cc3cn(C)c4ccccc34)ccc2O[C@H]1CN(C)Cc1ccccc1` as the molecule, how does the inhibition read?
A: 7.92%

Q: Which inhibition does the source give for `CNC[C@@H]1Oc2ccc(NC(=O)Nc3ccc4c(c3)OCO4)cc2C(=O)N([C@H](C)CO)C[C@@H]1C` here?
A: 6.4%

Q: For `Cc1ccnc(N)c1`, which inhibition is on record?
A: 6.37%

Q: With `C[C@H](CO)N1C[C@H](C)[C@H](CN(C)Cc2ccccc2)Oc2ccc(NC(=O)Cc3ccccc3)cc2C1=O` as the molecule, how does the inhibition read?
A: 7.66%

Q: With `CN1CCN(CC(=O)Nc2sc3c(c2C#N)CCC(C(C)(C)C)C3)CC1` (centres undefined) as the molecule, how does the inhibition read?
A: 115% (active)

Q: Which inhibition does the source give for `COc1ccc2nc(SCC(=O)Nc3ccc(I)cc3)[nH]c2c1` here?
A: 6.89%

Q: With `Cc1ccc(S(=O)(=O)N(C)C[C@@H]2Oc3c(NS(=O)(=O)c4ccc(F)cc4)cccc3C(=O)N([C@@H](C)CO)C[C@H]2C)cc1` as the molecule, how does the inhibition read?
A: -7.97%

Q: For `Cc1noc(C)c1NC(=O)Nc1ccc2c(c1)C(=O)N([C@H](C)CO)C[C@H](C)[C@H](CN(C)Cc1ccc(Oc3ccccc3)cc1)O2`, which inhibition is on record?
A: 30%

Q: Which inhibition does the source give for `S=c1cc(-c2ccccc2)oc(-c2ccccc2)c1` here?
A: 61.2%

Q: Which inhibition does the source give for `COC(=O)c1scc(S(=O)(=O)C(C)(C)C)c1-n1cccc1` here?
A: 100% (active)

Q: Which inhibition does the source give for `C[C@@H]1CN([C@H](C)CO)C(=O)c2cccc(NC(=O)Nc3cccc4ccccc34)c2O[C@@H]1CN(C)Cc1ccccc1` here?
A: 47.5%

Q: With `C[C@@H]1CN([C@H](C)CO)C(=O)Cc2cc(NC(=O)Nc3ccc4c(c3)OCO4)ccc2O[C@@H]1CN(C)Cc1ccc(C(=O)Nc2ccccc2N)cc1` as the molecule, how does the inhibition read?
A: 96.7% (active)

Q: With `C=CC(=O)c1ccc2ccccc2c1` as the molecule, how does the inhibition read?
A: 98.4% (active)

Q: For `Cc1cc(C(=O)Nc2cccc3c2O[C@@H](CN(C)Cc2ccncc2)[C@@H](C)CN([C@@H](C)CO)C3=O)n(C)n1`, which inhibition is on record?
A: 19.4%

Q: For `COc1ccc(C[C@H]2COC(=O)[C@@H]2Cc2ccc(O[C@@H]3O[C@H](CO)[C@@H](O)[C@H](O)[C@H]3O)c(OC)c2)cc1OC`, which inhibition is on record?
A: 88.7% (active)

Q: For `COc1ccc(NC(=O)Nc2ccc3c(c2)C(=O)N([C@@H](C)CO)C[C@@H](C)[C@H](CN(C)Cc2ccc(Cl)c(Cl)c2)O3)cc1`, which inhibition is on record?
A: 39.3%

Q: Which inhibition does the source give for `CCN1CCN(C(=O)N[C@@H](C(=O)N[C@@H]2C(=O)N3C(C(=O)O)=C(CSc4nnnn4C)CS[C@H]23)c2ccc(O)cc2)C(=O)C1=O` here?
A: 16.9%

Q: Which inhibition does the source give for `Cc1ccccc1OCC(=O)Nc1cc(-c2nc3ccccc3s2)c(Cl)cc1Cl` here?
A: 6.92%

Q: With `COc1ccccc1NC(=O)CSc1nc2cc3ccccc3cc2[nH]1` as the molecule, how does the inhibition read?
A: 108% (active)

Q: Which inhibition does the source give for `COc1cc(C2c3c(cc(OC)c(O)c3OC)CC(CO[C@@H]3O[C@H](CO)[C@@H](O)[C@H](O)[C@H]3O)C2CO)cc(OC)c1O` (some centres undefined) here?
A: -1.41%

Q: With `N=c1n(CC(=O)c2ccc(Cl)c(Cl)c2)c2ccccc2n1Cc1ccccc1` as the molecule, how does the inhibition read?
A: 92.6% (active)

Q: Which inhibition does the source give for `COc1ccc(NC(=O)Nc2ccc3c(c2)C(=O)N([C@@H](C)CO)C[C@H](C)[C@@H](CN(C)Cc2ccc4c(c2)OCO4)O3)cc1` here?
A: 25%

Q: For `COc1ccc(NC(=O)CN2CCN(S(=O)(=O)c3ccc4ccccc4c3)CC2)cc1`, which inhibition is on record?
A: 8.78%

Q: With `C[C@H]1CN([C@@H](C)CO)C(=O)Cc2cc(NS(=O)(=O)c3ccccc3)ccc2O[C@H]1CN(C)Cc1ccc(C(=O)Nc2ccccc2N)cc1` as the molecule, how does the inhibition read?
A: 141% (active)

Q: For `Cc1ccc(S(=O)(=O)Nc2ccc3c(c2)C(=O)N([C@H](C)CO)C[C@H](C)[C@H](CN(C)Cc2ccccc2)OCCCC[C@@H](C)O3)cc1`, which inhibition is on record?
A: 45.3%

Q: For `CCOC(=O)c1cc(=O)c2ccc(OCc3ccccc3)cc2o1`, which inhibition is on record?
A: 105% (active)

Q: For `C[C@H]1CN([C@@H](C)CO)C(=O)c2cccc(NS(=O)(=O)c3ccc(F)cc3)c2O[C@@H]1CN(C)Cc1ccncc1`, which inhibition is on record?
A: -1.34%

Q: For `Cc1cc(Cl)c(S(=O)(=O)Nc2ccc3c(c2)OCCO3)cc1OCC(N)=O`, which inhibition is on record?
A: 20.2%

Q: For `CC(C)NC(=O)Nc1ccc2c(c1)CC(=O)N([C@H](C)CO)C[C@@H](C)[C@@H](CN(C)Cc1ccc(C(=O)Nc3ccccc3N)cc1)O2`, which inhibition is on record?
A: 60.7%

Q: Which inhibition does the source give for `C[C@@H]1CN([C@@H](C)CO)C(=O)Cc2cc(NC(=O)Nc3cccc4ccccc34)ccc2O[C@@H]1CN(C)CC1CCCCC1` here?
A: 117% (active)

Q: For `CC(C)NC(=O)Nc1ccc2c(c1)C(=O)N([C@@H](C)CO)C[C@@H](C)[C@H](CN(C)C(=O)NC1CCCCC1)O2`, which inhibition is on record?
A: 30.5%

Q: With `COc1ccccc1NC(=O)c1ccc(OCC(=O)O)cc1` as the molecule, how does the inhibition read?
A: -18.7%

Q: Which inhibition does the source give for `COc1ccc(CN(C)C[C@H]2Oc3c(NC(=O)C4CCCCC4)cccc3C(=O)N([C@@H](C)CO)C[C@H]2C)cc1` here?
A: 2.14%

Q: For `O=C(CSc1nnc(-c2ccncc2)n1-c1ccccc1)Nc1ccc(Cl)c(Cl)c1`, which inhibition is on record?
A: 33.8%

Q: For `C[C@H]1CN([C@@H](C)CO)C(=O)c2cccc(NC(=O)C3CCCCC3)c2O[C@H]1CN(C)Cc1ccc(C(F)(F)F)cc1`, which inhibition is on record?
A: 45.9%

Q: For `C[C@@H]1CN([C@@H](C)CO)C(=O)c2cc(NC(=O)Nc3cccc4ccccc34)ccc2O[C@@H]1CN(C)Cc1ccc(-c2ccccc2)cc1`, which inhibition is on record?
A: 109% (active)

Q: For `C[C@H]1CN([C@@H](C)CO)C(=O)Cc2cc(NC(=O)CCCCCC(=O)Nc3ccccc3N)ccc2O[C@@H]1CN(C)Cc1ccncc1`, which inhibition is on record?
A: 19.5%

Q: With `C[C@@H]1CN([C@H](C)CO)C(=O)c2cccc(NC(=O)C3CCOCC3)c2O[C@H]1CN(C)S(=O)(=O)c1ccc(Cl)cc1` as the molecule, how does the inhibition read?
A: 7.24%

Q: Which inhibition does the source give for `COC(=O)C(C)N(C#N)c1nc(C)nc(C)n1` (centres undefined) here?
A: 113% (active)

Q: For `C[C@@H]1CN([C@@H](C)CO)C(=O)c2cccc(NS(=O)(=O)c3cccs3)c2O[C@H]1CN(C)Cc1ccncc1`, which inhibition is on record?
A: -14.5%

Q: For `CSC1=N/C(=C\C=C\c2cccs2)C(=O)S1`, which inhibition is on record?
A: 123% (active)

Q: With `COC(=O)c1ccccc1NC(=O)CSc1n[nH]c(-c2ccncc2)n1` as the molecule, how does the inhibition read?
A: 19.3%

Q: For `Cc1cc(=O)oc2cc(OC(C)C(=O)Nc3ccc(Cl)c(C(F)(F)F)c3)ccc12` (centres undefined), which inhibition is on record?
A: 4.93%

Q: With `CC(C)NC(=O)Nc1ccc2c(c1)CC(=O)N([C@H](C)CO)C[C@H](C)[C@H](CN(C)Cc1ccc3c(c1)OCO3)O2` as the molecule, how does the inhibition read?
A: 14.7%

Q: Which inhibition does the source give for `Cc1ccc(C23CC4CC(CC(CN)(C4)C2)C3)cc1C` here?
A: 116% (active)

Q: Which inhibition does the source give for `C[C@@H]1CN([C@@H](C)CO)C(=O)c2cc(NS(=O)(=O)c3cccs3)ccc2O[C@@H]1CN(C)S(=O)(=O)c1ccc(F)cc1` here?
A: 7.75%

Q: With `Cc1ccc(S(=O)(=O)Nc2ccc3c(c2)CC(=O)N([C@@H](C)CO)C[C@H](C)[C@H](CN(C)Cc2ccc(C(=O)Nc4ccccc4N)cc2)O3)cc1` as the molecule, how does the inhibition read?
A: 139% (active)
